Experimental findings from PubChem BioAssay AID686928 (Broad Institute, 2013) are described below.

The structures appear in SMILES notation. Results with a measured potency or affinity are listed apart. Values without a mark were called inactive. Activity calls are given as the source filed them. No rule for the calls is given here.

The test can be described thus: human cervical cancer cell viability loss – 24 h, plate reader, dry powder, cytotoxicity control, dose response (AID 686928). The note with it: HeLa cytotoxicity; series mostly up to 80 µM; activity change, negative = cytotoxicity: at the top concentration.
Take `Cn1nc(NC(=O)c2ccco2)c2ccccc21`: the “activity change, negative = cytotoxicity” value was -4.66% [at 100 µM].
Same read-out and setting: with `Cc1ccc2c(=O)ncn(-c3cccc(Cl)c3)c2c1` the figure was 2.63%.
Same read-out and setting: with `O=C(Nc1nnc(-c2ccc3c(c2)CCCC3)o1)C1CCC1` the figure was -27%.
On the same count and under the same terms, the value for `Cc1ccc2cc3c(NC(=O)c4cccs4)nn(C)c3nc2c1` was -31.7%; that for `O=c1ncn(-c2cc(Cl)cc(Cl)c2)c2ccccc12` was -5.54%; that for `O=C(Nc1nnc(-c2cccnc2)o1)C1CCC1` was 10.1% [at 100 µM].
In the case of `CCn1nnnc1NCc1ccc(C(C)C)cc1`, the “activity change, negative = cytotoxicity” value was -0.472% [at 100 µM].
The same measure, in the same setting: with `COc1cccc(-n2cnc(=O)c3ccccc32)c1` the figure was -1.94%; with `COc1ccccc1-c1nnc(NC(=O)C2CCCCC2)o1`, -5.13% [at 100 µM].
For the molecule `COc1ccc(-c2nnc(NC(C)=O)o2)cc1`, the “activity change, negative = cytotoxicity” value was -0.903% [at 100 µM].
Same read-out and setting: the value for `O=c1nc(Cc2ccccc2)n(-c2cccc(Cl)c2)c2ccccc12` was -5.09%; that for `CCOC(=O)c1ccccc1Nc1cccc(Cl)c1` was -5.61%; that for `Cc1nc(=O)c2ccccc2n1-c1cccc(Cl)c1` was 1.96%.
As for `O=C(O)c1ccccc1Nc1cccc(Cl)c1`, the “activity change, negative = cytotoxicity” value is 14%.
Same read-out and setting: the value for `Cc1ccc2cc3c(NC(=O)c4ccoc4)nn(C)c3nc2c1` was -3.71%; that for `O=c1ncn(-c2cccc(F)c2)c2ccccc12` was 1.9%; that for `Cn1nc(NC(=O)c2ccco2)c2cc3ccc(C(C)(C)C)cc3nc21` was -74.1% [at 100 µM].
Consider `CCn1nnnc1NC(C)c1ccc(N2CCCC2)cc1` (stereo not drawn), for which the “activity change, negative = cytotoxicity” value was -0.569% [at 100 µM].
The same measure, in the same setting: with `CN1CCC(C(=O)Nc2nnc(-c3ccc4c(c3)OCCO4)o2)CC1` the figure was 8.1% [at 100 µM].
On to `O=c1ncn(-c2cccc(Cl)c2)c2ccccc12`, for which the molecule was classed as inactive.
As for `CC(C)(C)OC(=O)N1CCC(C(=O)Nc2nnc(-c3ccc4c(c3)OCCO4)o2)CC1`, the “activity change, negative = cytotoxicity” value is 5.35% [at 100 µM].
Still for that read-out and setting: with `Cn1ccc(NC(=O)c2ccco2)n1` the figure was 7.83% [at 100 µM]; with `Cc1ccc2cc3c(NC(=O)c4ccc(C)o4)nn(C)c3nc2c1`, 6.38% [at 100 µM]; with `CCn1nnnc1/N=C/c1ccc(N2CCCCC2)cc1`, -16.1% [at 100 µM].
For `CCc1nc(=O)c2ccccc2n1-c1cccc(Cl)c1`, the “activity change, negative = cytotoxicity” value was -1.68%.
The same measure, in the same setting: with `O=C(CC1CCCCC1)Nc1nnc(-c2ccc3c(c2)CCCC3)o1` the figure was -4.33% [at 35 µM].
The same measure, in the same setting: the value for `C(=N\c1nnc(-c2ccc3c(c2)OCCO3)o1)/c1ccccc1` was -8.71% [at 100 µM]; that for `Cc1ccc2cc3c(NC(=O)Cc4ccco4)nn(C)c3nc2c1` was -21.7% [at 100 µM].
The same measure, in the same setting: with `O=C(Nc1nnc(-c2ccc3c(c2)OCCO3)o1)C1CC1` the figure was 2.93% [at 100 µM]; with `O=c1ncn(-c2ccccc2Cl)c2ccccc12`, -5.96%.
`O=C1C(=O)N(Cc2ccccc2Cl)c2ccccc21`: the “activity change, negative = cytotoxicity” value is -5.25%.
Consider `CN(C)/C=N/c1nnc(-c2ccc3c(c2)OCCO3)o1`, for which the “activity change, negative = cytotoxicity” value is -5.9% [at 100 µM].
On the same count and under the same terms, with `Cc1ccc2cc3c(NC(=O)c4cc5ccccc5o4)nn(C)c3nc2c1` the figure was -46.2% [at 100 µM].
On the same count and under the same terms, with `O=C(CSc1nc2c(c(=O)[nH]1)CCCC2)NC1CCCCC1` the figure was 1.91%.
Same read-out and setting: with `COc1ccc2cc3c(NC(=O)c4ccco4)nn(C)c3nc2c1` the figure was -34.2% [at 100 µM].
As to `O=C(Nc1nnc(-c2ccc3c(c2)OCCO3)o1)C1CCCCC1`, the molecule was classed as inactive.
Turning to `COc1ccc2c(=O)ncn(-c3cccc(Cl)c3)c2c1`, the “activity change, negative = cytotoxicity” value is -1.88%.
The same measure, in the same setting: with `Cc1cc(F)cc2nc3c(cc12)c(NC(=O)c1ccco1)nn3C` the figure was 2.47% [at 100 µM].
